The source of these data is PubChem BioAssay (NCATS).

Where “and” joins values, the source holds several entries; their conditions need not be identical. Equal values may be shown once. Results filed as inconclusive are left out. Calls of active or inactive are those of the source. Unless noted, the call rests on the fitted dose curve; in most records, active means well fitted curve in the direction sought with a large enough effect; inconclusive means small, poorly fitted or top-dose-only effect, or another doubt; inactive means no such curve, though single readings can be large; an effect the other way counts as inactive or inconclusive.

The nature of assay [1]: Validation of Assay for Modulators of Lamin A Splicing (AID 1459; active means well fitted curve in the direction sought with a large enough effect in the signal ratio; the % refers to the signal ratio;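 further: cells exposed to compound for two days before reading; 0% is about no effect; ratio rise marks activators and ratio drop marks inhibitors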). Put shortly: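 Splicing correction is reported by an EGFP-containing lamin A minigene in stably transfected S3 HeLa cells, while DsRed2 controls for viability and nonspecific signal. Cells are exposed to compounds for 48 hrs before the GFP over RFP ratio is taken.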
Assay [2] can be described thus: qHTS Assay for Lipid Storage Modulators (AID 1519; calls by dose curve; on activity change, negative = inhibition: on the % scale 0 is the no-effect control and ±100 the full control effect). Particulars: Drosophila S3 cells, BODIPY lipid droplet/cell ratio, laser cytometry, cells loaded with oleic acid; for activity change, negative = inhibition: at 57.5 µM (top of the series). Put shortly:
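Cells seeded at 5,000 per well were treated with compounds over a concentration series and loaded with oleic acid (400 uM, as added). Lipid droplet fluorescence (488 nm excitation, 500-530 nm channel) was read by laser-scanning cytometry and normalized to 20 uM Triacsin C.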

Assay [3] has as its target DNA repair nuclease/redox regulator APEX1 (Homo sapiens) (UniProt P27695). Put plainly: qHTS Validation Assay for Inhibitors of the Human Apurinic/apyrimidinic Endonuclease 1 (APE1) (AID 1705;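 further: TAMRA fluorescence gain over two minutes as APE1 cuts a quenched THF abasic duplex; on the % scale 0 is the no-effect control and ±100 the full control effect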). Put shortly:
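Endonuclease activity of human APE1 is followed as dequenching when the enzyme incises a tetrahydrofuran abasic site in a short duplex labelled 5'-TAMRA/3'-BHQ-2 (50 nM final), after 15 min enzyme–compound preincubation at room temperature.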
In general terms: qHTS replaces the single test concentration by a dilution series.

The nature of assay [4]: Counterscreen for APE1 Inhibitors: Fluorescent Dye Displacement Validation Assay (AID 1707).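 Further: plate controls were ThO with dsDNA and no compound for no effect and ThO without dsDNA for full effect.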 Put shortly:
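Compounds are scored by their ability to displace Thiazole Orange (250 nM) from a 50 nM TAMRA-tagged duplex bearing a tetrahydrofuran abasic site. Buffer is 50 mM Tris-HCl pH7.5, 50mM NaCl, 2 mM MgCl2, 0.01% Tween-20.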
A general note: Counterscreens check selectivity or assay interference.

Assay [5] deals with Endonuclease 4 (Escherichia coli (strain K12)) (UniProt P0A6C1). In words: Counterscreen for APE1 Inhibitors: qHTS Validation Assay for Inhibitors of Endonuclease IV (AID 1708). Further: on the % scale 0 is the no-effect control and ±100 the full control effect. In short, it runs like this: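 E. coli EndoIV at 2 nM final, preincubated 15 min at room temperature with compound, then 50 nM TAMRA/BHQ-2 THF abasic-site duplex added. Buffer: 50 mM Tris-HCl pH 7.5, 50 mM NaCl, 2 mM MgCl2, 1 mM DTT, 0.01% Tween-20. Kinetic fluorescence increase, third minus first read.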

Assay [6] concerns the target ATP-dependent DNA helicase Q1 (Homo sapiens) (UniProt P46063). Put plainly: qHTS Validation Assay for Inhibitors of RecQ-Like Dna Helicase 1 (RECQ1) (AID 2353).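 Further: plate controls were DMSO vehicle for no effect and enzyme-free control for full effect.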 Put shortly: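 50 nM RECQ1T1 preincubated 15 min with compound in Tris pH 8.0 buffer with MgCl2, DTT, Tween-20 and 2.5 ug/ml poly(dI-dC); started with 200 nM TAMRA/BHQ-2 forked duplex and 2 mM ATP. Unwinding read as fluorescence (525/598 nm), two reads 2 h apart.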

A short description of assay [7]: Validation screen for small molecules that induce DNA re-replication in MCF 10A normal breast cells (AID 463097). Further: 0% is about no effect; nearly all actives have a fitted effect of over 60% in size. In short, it runs like this: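 DNA re-replication was detected as a rise in nuclei with elevated Hoechst fluorescence after a 48 hr compound exposure of MCF 10A cells at 37 C.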
A short description of assay [8]: Quantitative high throughput screen for delayed death inhibitors of the malarial parasite plastid, 96 hour incubation (AID 488745).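 Further: luciferase-expressing P. falciparum in erythrocytes at 2% hematocrit and 0.1% parasitemia; on the % scale 0 is the no-effect control and ±100 the full control effect; nearly all actives have a fitted effect of over 70% in size.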 In short, it runs like this: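 Infected erythrocytes were added to compound in Albumax-supplemented RPMI 1640 at 0.1% parasitemia and 2% hematocrit (final), incubated 96 h at 37 C under 5% CO2, then luciferase reagent was added and luminescence measured.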

Assay [9] is described as follows: Quantitative high throughput screen for delayed death inhibitors of the malarial parasite plastid, 48 hour incubation (AID 488752). Further: on the % scale 0 is the no-effect control and ±100 the full control effect; nearly all actives have a fitted effect of over 65% in size. In short, it runs like this:
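Readout is firefly luciferase luminescence from a reporter integrated into the parasite genome, with lower signal taken as inhibited growth. Infected red cells (0.1% parasitemia, 2% hematocrit final) are cultured with compound for one 48 h cycle at 37 C.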

Assay [10] concerns the target M-phase phosphoprotein 8 (Homo sapiens) (UniProt Q99549). In words: qHTS Validation Assay for Inhibitors for MPP8 Chromodomain Interactions with Methylated Histone Tails (AID 488949).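 Further: AlphaScreen signal from MPP8 chromodomain bound to biotinylated H3K9me3 peptide; top concentration of the series differs between compounds; on the % scale 0 is the no-effect control and ±100 the full control effect; nearly all actives have a fitted effect of over 55% in size.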 In short, it runs like this:
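Disruption of the preformed MPP8–trimethyl-H3K9 peptide complex (both 50 nM, 30 min, RT) is measured after 30 min compound exposure, using AlphaScreen proximity beads; aurintricarboxylic acid titration serves as plate control.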

In assay [11] the target is Thyrotropin-releasing hormone receptor (Homo sapiens) (UniProt P34981). Put plainly: qHTS for Small Molecule Agonists and Allosteric Enhancers of Human TRH Receptor: Validation Screen for Agonists (AID 493127;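 active means calcium activation more than 3 SD above the typical response in the agonist read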;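 further: intracellular calcium rise by fluo-8 fluorescence before TRH EC20 addition; 0% is about no effect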). Particulars: TRH receptor agonist cell assay; at 2 µM; stronger effect = higher value. In short, it runs like this:
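Cells 2000/well, 10% FCS, 18 h 33.5C/5% CO2 → fluo-8 Ca dye, RT 30 min–1.5 h → FDSS baseline 10 × 1 s → compound added → 230 cycles (1 s/cycle) agonist mode. TRH controls.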

Assay [12] deals with Galactokinase (Homo sapiens) (UniProt P51570). Put plainly: qHTS Validation Assay for Inhibitors of Human Galactokinase (GALK) (AID 493189). Further: 0% is about no effect. In short, it runs like this:
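Compounds were pin-transferred into ATP buffer, then GALK-galactose mix was added (final 5 nM enzyme, 100 uM galactose, 35 uM ATP). After 1 h at room temperature, remaining ATP was measured luminescently.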

Assay [13] in a line: Validation screen for small molecules that induce DNA re-replication in SW480 colon adenocarcinoma cells (AID 504364). Further: 0% is about no effect. In short, it runs like this: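 250 cells/well; compound pinned in; 48 hr, 37 C, 5% CO2; Hoechst added, 40 min; nuclear fluorescence imaged, 405 ex / 500-530 em; re-replication scored as increase in high-intensity nuclei.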
Assay [14] is described as follows: Primary qHTS for inhibitors of nuclear receptor binding SET domain protein 2 (NSD2) in an RCH-ACV wild type WT cells (2C) (AID 1645877). Further: potency means the concentration at half of the fitted maximal effect; nearly all actives have a fitted effect of over 70% in size.
Assay [15] has as its target Glutathione peroxidase 1 (Homo sapiens) (UniProt P07203). In words: Primary qHTS Assay for Inhibitors of Recombinant Selenoprotein Glutathione Peroxidase 1 (GPX1) (AID 1845191). Further: nearly all actives have a fitted effect of over 65% in size. In short, it runs like this: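 GR-coupled assay: compounds preincubated 30 min at room temperature with GPX1, then reaction started with CHP; final 10 nM GPX1, 1 mM GSH, 0.5 mM CHP, 0.5 mM NADPH, 100 nM GR, 0.01% BSA, pH 7.5 Tris buffer. NADPH fluorescence (340/450 nm) read at 0 and 15 min.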

Assay [16] addresses Phospholipid hydroperoxide glutathione peroxidase GPX4 (Homo sapiens) (UniProt P36969). Put plainly: Primary qHTS Assay for Inhibitors of Recombinant Selenoprotein Glutathione Peroxidase 4 (GPX4) (AID 1845192). Further: on the % scale 0 is the no-effect control and ±100 the full control effect; nearly all actives have a fitted effect of over 65% in size. Particulars: outcome: dose series up to 50 µM unless noted. In short, it runs like this:
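GR-coupled assay: recombinant GPX4 preincubated 30 min with compound at room temperature; final 200 nM GPX4, 1 mM GSH, 0.5 mM cumene hydroperoxide, 0.5 mM NADPH, 100 nM GR, 0.01% BSA, pH 7.5 Tris. NADPH fluorescence (340/450 nm) read at 0 and 15 min.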

Assay [17] is described as follows: qHTS drug screen for cell cycle checkpoint inhibitors in PARPi-resistant BRCA-mutant ovarian cancer cell lines. (AID 1963452; calls by dose curve). Particulars: PEO1/OlaR viability, CellTiter-Glo luminescence, 96 h, stronger effect = lower value. Put shortly: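 PEO1, PEO4 and PEO1/OlaR ovarian cancer cells, 600 per well, exposed 96 h at 37C to a dilution series. Viability read by CellTiter-Glo luminescence, normalized to DMSO and empty wells; activity summarized as Z-AUC.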

The nature of assay [18]: qHTS assay to identify inhibitors of the type 1 interferon - major histocompatibility complex class I in skeletal muscle: Counter screen cell viability and HiBit confirmation (AID 1347412). Further: on the % scale 0 is the no-effect control and ±100 the full control effect; nearly all actives have a fitted effect of over 60% in size. Particulars: iHSKM muscle cells + IFN-b, HiBiT or CellTiter-Glo, 24 h; Viability; at 45.9 µM (top of the series). In short, it runs like this: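 Myoblasts (C25cl48, HLA-B HiBiT) seeded in medium without dexamethasone, IFN-b 4 ng/ml added except unstimulated columns; 1 hr later compounds pinned (12-pt 1:3, top 46 uM final). Incubated 24 hrs, lysed 10 min, luminescence measured.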

Assay [19] is described as follows: Primary qHTS for inhibitors of nuclear receptor binding SET domain protein 2 (NSD2) in an isogenic RCH-ACV NSD2 p.E1099K mutant (9B) (AID 1645876). Further: potency means the concentration at half of the fitted maximal effect; nearly all actives have a fitted effect of over 70% in size.
Setting [20] is: measured here: cell count channel max response.
Setting [21] is: measured here: lipid channel max response.
Where [22] appears, read: measured here: PEO1 parental Z-AUC.

Sequence of ATP-dependent DNA helicase Q1 (Homo sapiens) (P46063 whole entry, looked up): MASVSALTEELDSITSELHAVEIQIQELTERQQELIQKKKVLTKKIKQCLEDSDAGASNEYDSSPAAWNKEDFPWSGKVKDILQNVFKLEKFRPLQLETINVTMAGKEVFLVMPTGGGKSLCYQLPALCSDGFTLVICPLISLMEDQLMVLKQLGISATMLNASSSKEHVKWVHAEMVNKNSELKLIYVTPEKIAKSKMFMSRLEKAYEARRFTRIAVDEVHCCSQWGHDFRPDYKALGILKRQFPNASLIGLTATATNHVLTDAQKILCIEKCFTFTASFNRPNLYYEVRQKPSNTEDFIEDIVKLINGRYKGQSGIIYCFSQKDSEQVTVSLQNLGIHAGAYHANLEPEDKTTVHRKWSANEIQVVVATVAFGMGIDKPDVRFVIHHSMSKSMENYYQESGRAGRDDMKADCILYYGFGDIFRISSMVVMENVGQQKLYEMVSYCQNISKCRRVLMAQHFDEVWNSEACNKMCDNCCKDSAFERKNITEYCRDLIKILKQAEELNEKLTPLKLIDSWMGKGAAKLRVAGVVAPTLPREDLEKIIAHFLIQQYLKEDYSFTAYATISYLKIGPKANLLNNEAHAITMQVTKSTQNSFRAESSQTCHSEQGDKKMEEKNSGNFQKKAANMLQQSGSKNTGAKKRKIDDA
Sequence of DNA repair nuclease/redox regulator APEX1 (Homo sapiens) (P27695 whole entry, looked up): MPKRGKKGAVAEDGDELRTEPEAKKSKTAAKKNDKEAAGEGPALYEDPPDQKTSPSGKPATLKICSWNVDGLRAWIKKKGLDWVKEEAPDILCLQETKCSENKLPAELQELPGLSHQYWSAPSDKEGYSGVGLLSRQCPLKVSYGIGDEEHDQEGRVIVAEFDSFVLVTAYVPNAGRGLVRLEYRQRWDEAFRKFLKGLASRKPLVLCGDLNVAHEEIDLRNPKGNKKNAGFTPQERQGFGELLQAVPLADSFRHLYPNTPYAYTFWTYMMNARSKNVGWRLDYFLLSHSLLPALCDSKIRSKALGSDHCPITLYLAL
Sequence of Thyrotropin-releasing hormone receptor (Homo sapiens) (P34981 whole entry, looked up): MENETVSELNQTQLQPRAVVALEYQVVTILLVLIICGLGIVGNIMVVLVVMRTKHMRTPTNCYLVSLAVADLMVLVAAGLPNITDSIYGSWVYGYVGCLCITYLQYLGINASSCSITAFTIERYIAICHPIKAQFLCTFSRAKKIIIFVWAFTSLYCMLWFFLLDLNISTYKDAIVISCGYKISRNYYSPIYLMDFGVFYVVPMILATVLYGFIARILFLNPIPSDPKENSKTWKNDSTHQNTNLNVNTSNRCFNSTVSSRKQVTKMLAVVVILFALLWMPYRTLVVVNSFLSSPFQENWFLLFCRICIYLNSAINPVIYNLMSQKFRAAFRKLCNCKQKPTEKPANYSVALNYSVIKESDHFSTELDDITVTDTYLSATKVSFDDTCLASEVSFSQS
Sequence of M-phase phosphoprotein 8 (Homo sapiens) (Q99549 whole entry, looked up): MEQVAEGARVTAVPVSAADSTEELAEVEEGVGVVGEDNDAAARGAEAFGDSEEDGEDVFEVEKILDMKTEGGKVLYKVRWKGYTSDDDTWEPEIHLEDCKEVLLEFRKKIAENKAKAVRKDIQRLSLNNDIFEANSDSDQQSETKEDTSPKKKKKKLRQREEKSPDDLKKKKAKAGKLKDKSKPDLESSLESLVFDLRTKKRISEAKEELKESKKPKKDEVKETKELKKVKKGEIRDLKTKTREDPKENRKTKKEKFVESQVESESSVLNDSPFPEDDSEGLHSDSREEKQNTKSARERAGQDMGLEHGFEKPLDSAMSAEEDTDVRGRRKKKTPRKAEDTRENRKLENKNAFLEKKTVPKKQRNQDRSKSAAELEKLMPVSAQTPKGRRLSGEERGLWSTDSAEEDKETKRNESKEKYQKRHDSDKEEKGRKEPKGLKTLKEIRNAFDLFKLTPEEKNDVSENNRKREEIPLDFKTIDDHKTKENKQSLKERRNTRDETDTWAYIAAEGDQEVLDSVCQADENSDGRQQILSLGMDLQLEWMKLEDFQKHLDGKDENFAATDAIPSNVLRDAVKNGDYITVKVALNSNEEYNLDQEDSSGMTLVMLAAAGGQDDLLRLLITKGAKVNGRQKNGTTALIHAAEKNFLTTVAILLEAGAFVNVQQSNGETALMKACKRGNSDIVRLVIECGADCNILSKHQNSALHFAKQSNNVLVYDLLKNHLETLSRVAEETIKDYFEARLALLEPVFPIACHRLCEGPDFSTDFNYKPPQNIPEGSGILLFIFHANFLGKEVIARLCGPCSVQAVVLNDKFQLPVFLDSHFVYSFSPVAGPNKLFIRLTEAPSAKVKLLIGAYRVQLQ
Sequence of Galactokinase (Homo sapiens) (P51570 whole entry, looked up): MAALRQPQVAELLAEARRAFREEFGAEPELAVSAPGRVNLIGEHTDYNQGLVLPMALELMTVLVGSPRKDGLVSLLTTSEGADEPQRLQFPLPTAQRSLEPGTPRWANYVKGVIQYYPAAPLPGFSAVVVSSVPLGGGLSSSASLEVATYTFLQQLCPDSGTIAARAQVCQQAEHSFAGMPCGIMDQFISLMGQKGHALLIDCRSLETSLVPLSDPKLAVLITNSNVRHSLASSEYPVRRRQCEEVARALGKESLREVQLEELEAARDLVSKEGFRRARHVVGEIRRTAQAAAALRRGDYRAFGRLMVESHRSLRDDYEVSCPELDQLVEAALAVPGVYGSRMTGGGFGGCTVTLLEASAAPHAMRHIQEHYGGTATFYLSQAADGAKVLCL
Sequence of Glutathione peroxidase 1 (Homo sapiens) (P07203 whole entry, looked up): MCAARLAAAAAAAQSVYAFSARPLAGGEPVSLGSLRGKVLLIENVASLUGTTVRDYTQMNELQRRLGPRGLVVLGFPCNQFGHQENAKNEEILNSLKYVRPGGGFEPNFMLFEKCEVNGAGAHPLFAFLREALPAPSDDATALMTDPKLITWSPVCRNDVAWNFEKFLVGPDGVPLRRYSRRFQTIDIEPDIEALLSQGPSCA
Sequence of Phospholipid hydroperoxide glutathione peroxidase GPX4 (Homo sapiens) (P36969 whole entry, looked up): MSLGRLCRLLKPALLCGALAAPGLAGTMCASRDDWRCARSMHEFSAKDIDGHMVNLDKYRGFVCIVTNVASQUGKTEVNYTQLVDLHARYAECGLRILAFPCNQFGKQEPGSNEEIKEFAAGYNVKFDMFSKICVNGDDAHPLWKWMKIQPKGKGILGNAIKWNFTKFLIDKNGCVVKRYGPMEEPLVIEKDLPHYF

With `CC(C)C1NC(=O)[C@H](CCCCN)NC(=O)[C@@H](Cc2c[nH]c3ccccc23)NC(=O)[C@H](Cc2ccc(O)cc2)NC(=O)[C@H](C)N(C)C(=O)[C@H](Cc2ccccc2)NC1=O` (stereo not given in full), the call in assay [1], in assay [5], in [7], in [12] and in assay [13] was inactive. For the same compound, the activity change, negative = inhibition in assay [2] is 0.502% (inactive). The max response was found to be 25.5% in [2] (setting [20]) and 23% in assay [2] (setting [21]). For the same compound, the Potency result in [3], in assay [4], in assay [6], in assay [8], in assay [9] and in assay [10] was “inactive” in each case. Besides, the activation in assay [11] was -0.438% (inactive).

`NCC1OC(O[C@@H]2[C@H](O)[C@@H](OC3C(O)C(N)CC(N)C3OC3OC(CO)C(O)C(O)C3N)O[C@@H]2CO)C(N)C(O)C1O` (stereo not given in full): the compound was called inactive in [1], in assay [5], in [7], in assay [12] and in assay [13]. The activity change, negative = inhibition in assay [2] was 1.08% (inactive). For the same compound, the results for the max response in assay [2] (setting [20]) and in [2] (setting [21]) were -5.44% and -4.61%, respectively. Also, the Potency entry in assay [3], in [4], in assay [6], in [8], in [9] and in [10] was “inactive” each time. The activation in assay [11] was 1.44% (inactive).

In the case of `Cc1c(C(=O)Nc2ccc(Oc3ccnc4[nH]cc(-c5ccccc5)c34)c(F)c2)c(=O)n(-c2ccc(F)cc2)n1C`, the Potency in assay [14] was 1.86 µM (active). Moreover, the Potency result in [15] and in assay [16] was “inactive” throughout. For the same compound, the Z-AUC in assay [17] was 0.886 (inactive); in [17] (setting [22]), 0.825; in [17] (measured here: PEO4 Z-AUC) it was 0.513. Further, the activity change, negative = inhibition in assay [18] was -7.02% (inactive).

As for `C[C@]12CCC(=O)C=C1CC[C@@H]1C2[C@@H](O)C[C@@]2(C)[C@H]1CC[C@]2(O)C(=O)CO` (stereo not given in full), the compound was classed as inactive in assay [1], in assay [5], in assay [7], in assay [12] and in assay [13]. Further, the activity change, negative = inhibition in assay [2] is 0.0073% (inactive) and -1.01% (inactive). Besides, the max response in assay [2] (setting [20]) was 2.28% and 8.51%; in assay [2] (setting [21]), 2.14% and 9.17%. Also, the Potency entry in [3], in [4], in [6], in assay [8], in assay [9] and in assay [10] was “inactive” each time. For the same compound, the activation in [11] is 1% (inactive).

`Nc1nc(SCc2ccc([N+](=O)[O-])cc2)c2ncn([C@@H]3O[C@H](CO)[C@H](O)[C@H]3O)c2n1`: the call in assay [1], in [5], in assay [7], in [12] and in assay [13] was inactive. Moreover, the activity change, negative = inhibition in assay [2] is -2% (inactive). The max response is -35.2% in assay [2] (setting [20]) and -38% in assay [2] (setting [21]). Besides, the Potency entry in assay [3], in assay [4], in assay [6], in assay [8], in assay [9] and in [10] was “inactive” throughout. In addition, the activation in assay [11] is 0.75% (inactive).

Regarding `Cn1cc(-c2ccc(-c3cncc(Cl)c3N3CCC4(CCNC4=O)CC3)cc2)cn1`, the Potency was 8.33 µM (active) in assay [19] and 0.833 µM (active) in assay [14]. In addition, the Potency result in assay [15] and in [16] was “inactive” in each case. Also, the Z-AUC in assay [17] is -1.1 (inactive); in [17] (setting [22]) it was -0.614; in [17] (measured here: PEO4 Z-AUC), -1.18. Moreover, in assay [18], the activity change, negative = inhibition is -3.23% (inactive).
